In PubChem BioAssay (NCI):
This is part of a sample that, as a whole, favours compounds with a hit. Of some 83,000 tested, about 20% had one in any assay.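 The test compound was applied at a single concentration to cells in 96-well plates for 48 hours, and percent growth was recorded.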 Calls of active or inactive are those of the source. Rule for the calls: active = growth percent below 10; inactive = the rest.

Tested on: SNB-19 CNS
Assay: NCI-60 one-dose screen, 48 h (100 = growth as untreated, 0 = no growth, -100 = all killed)
Details: 10 µM unless noted

| SMILES | growth |
| --- | --- |
| COc1cc(/C=C/C(=O)c2cccc(-n3cc(-c4ccccc4)[nH]c3=O)c2)cc(OC)c1OC | 20.2% (inactive) |
| C[C@@H]1C(=O)N(C[C@H](Cc2ccccc2)NC(=O)OCc2ccccc2)[C@]1(Cc1ccccc1)C(=O)OC(C)(C)C | 71.7% (inactive) |
| Oc1ccccc1-c1nc2ccccn2c1NCCN1CCOCC1 | 99.7% (inactive) |
| COc1ccc(/C(C)=C(\c2ccc(Cl)cc2)c2ccc(OCCCN(C)C)cc2)cc1F | 67% (inactive) |
| COc1cc2ccccc2cc1C(=O)NC(=S)Nc1ccc(-c2nc3ccccc3[nH]2)cc1 | 86.6% (inactive) |
| O=[N+]([O-])c1ccc2[nH]cc(-c3c4ccsc4cc4[nH]c5ccc([N+](=O)[O-])cc5c34)c2c1 | 13.4% (inactive) |
| CCOC(=O)c1nnn(C(Cc2ccccc2Cl)C(=O)OCC)c1C (stereo not drawn) | 104% (inactive) |
| Cc1nc(Nc2ccccn2)sc1C(=O)/C=C/c1ccc(Br)cc1 | 69.2% (inactive) |
| CN(C)c1ccc(/C=C/c2c(F)cccc2F)cc1 | 105% (inactive) |
| N#Cc1c(-c2ccc(C(F)(F)F)cc2)cc(N2CC(O)C2)n2c1nc1ccccc12 | 24.8% (inactive) |
| O=C1c2ccccc2C(=O)c2cc(Cn3cc[n+](Cc4ccc5ccccc5c4)c3)ccc21 | 79.5% (inactive) |
| O=C(CC12CC3CC(CC(C3)C1)C2)NCCOCCOCCOCCNC(=O)c1cc2c(o1)C(=O)c1ccccc1C2=O | -0.887% (active) |
| Oc1[nH]c2ccccc2c1/C=c1/cc2c(c(-c3ccc(F)cc3)n1)=Nc1ccccc1-2 | 25.2% (inactive) |
